According to PubChem BioAssay AID488969 (Vanderbilt High Throughput Screening Facility, 2010):
The full ranking holds about 110,000 compounds; the median of “z-score” is about -0.1, and the highest 2% start at about 2. The list comes from a sample in which the highest values are over-represented; it also holds similar structures and randomly drawn compounds. The source made the active and inactive calls.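 How the source made its calls: active means z-score in the third read window above 3 or below -3; inactive means the rest.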

Biological target: Metabotropic glutamate receptor 8 (Rattus norvegicus) (UniProt P70579)
Test: mGluR8 Gi/Go-coupled signaling modulation – cell-based, rat, thallium flux, HTS, primary screen (AID 488969)
Details: HEK293 rat mGluR8, GIRK (G protein-gated inwardly rectifying potassium channel) thallium flux, FluoZin2; at 10 µM; stronger effect = higher value; submaximal glutamate (EC20) added with thallium

Metabotropic glutamate receptor 8 (Rattus norvegicus), sequence (P70579 whole entry, looked up): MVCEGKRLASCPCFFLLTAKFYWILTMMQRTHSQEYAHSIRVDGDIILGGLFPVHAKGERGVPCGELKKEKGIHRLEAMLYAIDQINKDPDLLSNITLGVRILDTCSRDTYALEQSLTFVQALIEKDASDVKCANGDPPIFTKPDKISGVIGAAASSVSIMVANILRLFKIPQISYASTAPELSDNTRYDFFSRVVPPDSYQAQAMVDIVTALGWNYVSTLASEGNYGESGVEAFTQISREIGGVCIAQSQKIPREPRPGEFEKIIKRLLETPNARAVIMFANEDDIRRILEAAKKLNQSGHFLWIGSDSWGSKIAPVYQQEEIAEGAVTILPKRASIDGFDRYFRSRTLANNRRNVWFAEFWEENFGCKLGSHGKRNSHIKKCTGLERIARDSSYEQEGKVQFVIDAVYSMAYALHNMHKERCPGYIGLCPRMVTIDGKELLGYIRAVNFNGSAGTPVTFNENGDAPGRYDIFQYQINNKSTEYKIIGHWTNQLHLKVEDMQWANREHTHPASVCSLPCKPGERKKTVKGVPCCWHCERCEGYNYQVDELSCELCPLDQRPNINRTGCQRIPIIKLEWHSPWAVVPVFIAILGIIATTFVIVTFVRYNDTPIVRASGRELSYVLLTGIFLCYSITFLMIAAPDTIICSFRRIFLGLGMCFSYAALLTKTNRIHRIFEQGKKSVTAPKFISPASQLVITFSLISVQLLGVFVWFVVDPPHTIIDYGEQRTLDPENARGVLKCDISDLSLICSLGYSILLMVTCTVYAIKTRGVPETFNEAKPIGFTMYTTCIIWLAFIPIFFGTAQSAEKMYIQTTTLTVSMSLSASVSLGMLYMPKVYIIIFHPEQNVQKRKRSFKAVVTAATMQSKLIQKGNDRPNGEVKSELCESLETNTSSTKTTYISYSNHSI

| SMILES | z-score |
| --- | --- |
| O=C(Nc1ccc2c(c1)OCO2)N1CCOCC1 | 0.476 |
| CC(C)OC(=O)CC12CN(C)CC(CC(=O)OC(C)C)(CN(C)C1)C2=O | 0.458 |
| COc1ccc(C2c3ccc4ccccc4c3Oc3ncn(Cc4ccco4)c(=N)c32)cc1OC (centres undefined) | 0.46 |
| COc1cccc(C(=O)Nc2ccc(NC(C)=O)cn2)c1 | 0.157 |
| COc1ccccc1OCCOc1ccc(C(=O)c2ccccc2)cc1 | 1.04 |
| CC(C)c1cc(-c2n[nH]c(=S)n2Cc2ccccc2)cs1 | 1.35 |
| C=CCc1c(C)nc(C)nc1N/N=C/c1ccc(F)cc1 | -0.164 |
| CCCCCCn1ccc(=N)cc1 | 0.937 |
| O=C(CSc1ncnc2c1cnn2-c1ccc(Cl)cc1)NCc1ccc2c(c1)OCO2 | 3.12 (active) |
| S=C(NC1CCCCC1)N(CCc1nc2ccccc2[nH]1)C1CCCC1 | -1.02 |
| S=c1[nH]nc(-c2ccccn2)n1/N=C/c1cccs1 | -0.126 |
| S=C1NCCc2ccccc2C1c1ccccc1 (centres undefined) | -0.276 |
| CC(C)C(=O)NC(Nc1ccccc1F)C(Cl)(Cl)Cl (centres undefined) | -0.185 |
| CCOC(=O)C1=C(C)OC(N)=C(C#N)C1c1cc(F)ccc1F (centres undefined) | -2.09 |
| COc1cc(-c2nc(-c3ccc(Br)o3)no2)cc(OC)c1OC | -0.294 |
| COc1cccc(/C=N/n2c(=S)n(C)c3cc(C)c(C)cc32)c1OC | 0.276 |
| O=C(CNC(=S)NC(=O)c1ccccc1)c1ccccc1 | 0.079 |
| Cc1ccc(OCC(=O)Nc2cccc(S(=O)(=O)N3CCCCC3)c2)c([N+](=O)[O-])n1 | 0.216 |
| CCCOc1ccc(/C=N/NC(=O)C(=O)Nc2ccccn2)cc1 | 3.92 (active) |
| CCC(=O)NC(=S)Nc1ccc(NC(=O)c2ccc(OC)cc2)cc1 | -0.111 |
| Cc1c(NC(=O)COC(=O)C(c2ccc(Cl)cc2)C(C)C)c(=O)n(-c2ccccc2)n1C (centres undefined) | -0.457 |
| CN(C)c1ccc(P(=O)(Nc2ccc([N+](=O)[O-])cc2)N2CCOCC2)c(NC(=O)c2cccs2)c1 (centres undefined) | -0.185 |
| COc1ccc2nc(SCC(=O)NC3CCCc4ccccc43)[nH]c2c1 (centres undefined) | 0.0427 |

| SMILES | z-score |
| --- | --- |
| O=C(CSc1nc(C2CCCCC2)nc2ccccc12)NCc1ccc2c(c1)OCO2 | -1.07 |
| CCCc1nc2ccccc2c(=O)n1/N=C/c1c(C)[nH]n(-c2ccc(C)cc2)c1=O | 1.38 |
| O=C1CCSc2ccc(Cl)cc2N1Cc1ccc(Cl)cc1 | -0.366 |
| COc1ccc(OCC(=O)NC(=S)N2CCCc3ccccc32)cc1 | 1.72 |
| O=C(NCC(=O)N1CCN(c2ncccn2)CC1)c1cccs1 | 0.235 |
| COc1cccc(Nc2cc(C)nc3ccccc23)c1 | 2.53 |
| Cc1cccc(N=C2NC(=O)/C(=C/C=C/c3ccco3)S2)c1 | 0.7 |
| CCOC(=O)c1c(-c2ccccc2)oc2ccc(OC)cc12 | 0.0333 |
| Cc1ccc2oc(-c3cccc(NC(=S)NC(=O)c4cccs4)c3)nc2c1 | 3.78 (active) |
| Cc1ccc(-c2nnn(CC(=O)NC3CC4CCC3C4)n2)cc1 (centres undefined) | 5.1 (active) |
| CCOc1cc(C2NN=C(c3ccc(C)cc3)S2)ccc1O (centres undefined) | 8.33 (active) |
| CCOC12CC(C)(C)CC(C)(CC3=C1C(=O)CC(C)(C)C3)C2 (centres undefined) | 2.32 |
| Cc1ccc(OCC(=O)N/N=C/c2cccn2C)cc1 | 1.01 |
| Cc1ccc(NC(=O)/C(C#N)=C/c2cc(C)n(-c3ccc(N4CCOCC4)c([N+](=O)[O-])c3)c2C)c(C)c1 | -0.136 |
| O=C(Nc1cc(Cl)ccc1Oc1ccccc1)c1ccc(F)cc1 | -0.256 |
| COc1cccc(-c2nnc(SCc3nc4ccccc4s3)n2C)c1 | -0.34 |
| C=CCNC(=O)CC(C)C(CCCCC)C(=O)O (centres undefined) | -0.15 |
| Cc1ccc(Cn2c(CN3CC(C)OC(C)C3)nc3c2c(=O)[nH]c(=O)n3C)cc1 (centres undefined) | 0.0226 |
| CCCCN(CCCC)S(=O)(=O)c1ccc2[nH]c(=O)[nH]c2c1 | -0.144 |
| NS(=O)(=O)c1ccc(S(=O)(=O)N2CCCC2)cc1 | 3.11 (active) |
| O=S(=O)(NCCCc1ccccc1)c1ccc(Cl)cc1 | -0.252 |
| CC(Sc1ccccc1)C(=O)Nc1ccc(S(=O)(=O)N2CCOCC2)cc1 (centres undefined) | 0.0953 |
| CCc1ccccc1N1C(=O)c2ccccc2S1(=O)=O | -0.409 |

| SMILES | z-score |
| --- | --- |
| Cn1c(NC(=O)CCc2ccccc2)cc(=O)n(C)c1=O | -0.492 |
| Cc1ccc(S(=O)(=O)N2CCCCC2)cc1NC(=O)CSc1ccc2c(c1)OCCO2 | -0.361 |
| Fc1cccc2sc(Nc3nc4ccccc4s3)nc12 | 2.21 |
| C1=C(CCNCC2CC2)CCCC1 | 0.204 |
| O=C(NN=c1c(=O)c2ccccc2c1=O)c1ccccc1 | 6.47 (active) |
| S=C1Nc2cc(Cl)ccc2Sc2ccccc21 | 11.3 (active) |
| CCNC(=S)N/N=C1\CCCCc2ccccc21 | 1.57 |
| COc1ccc(S(=O)(=O)NC(C)C(=O)O)cc1 (centres undefined) | -0.408 |
| CC(=O)C(Sc1ccc2nnc(-c3ccc(C)cc3)n2n1)C(C)=O | 1.78 |
| S=C1CCSc2ccc(Cl)cc2N1 | 9.14 (active) |
| C=CCNC(=S)NC1CC(C)(C)NC(C)(C)C1 | 0.609 |
| CCOC(=S)NC(=O)c1sc2ccccc2c1Cl | 11.1 (active) |
| COc1ccc(-n2c(=S)[nH]c3ccccc32)cc1 | 1.9 |
| COC(=O)c1ccc(/C=N/N2CCN(Cc3ccccc3)CC2)cc1 | -0.196 |
| COC(=O)c1sccc1NC(=O)CSc1ccccc1NS(=O)(=O)c1ccccc1Cl | 3.17 (active) |
| Cc1nc(NC(=O)c2ccc(Cl)cc2)sc1-c1csc(Nc2cccc(F)c2)n1 | -0.184 |
| CC(C)(C)c1ccc(S(=O)(=O)NCC(=O)N2CCN(C(=O)c3ccco3)CC2)cc1 | -0.0781 |
| Cc1ccc(-c2cc(C(=O)N3CCN(C(=O)c4ccco4)CC3)no2)cc1 | -0.304 |
| CC1CCN(C(=S)NC2CCCCC2)CC1 | -0.176 |
| CNC(=O)CCCCCNS(=O)(=O)c1ccc(C)cc1 | 0.0156 |
| COc1cccc(-n2c(=O)[nH]cc(C(=O)Nc3ccc(NC(C)=O)cc3)c2=O)c1 | -0.503 |
| COCCNC(=O)c1ccc(C(=O)C(=O)c2ccccc2)cc1 | -0.189 |
| CCOc1ccc(S(=O)(=O)N2CCN(Cc3ccccc3)CC2)c2cccnc12 | 0.939 |

| SMILES | z-score |
| --- | --- |
| OC(CN=c1sc2ccccc2n1CC(O)COc1ccccc1)COc1ccccc1 (centres undefined) | 0.0732 |
| O=C(NCc1ccccn1)c1ccc(CNS(=O)(=O)c2ccc(F)cc2)cc1 | -0.111 |
| CCOC(=O)CS(=O)(=O)c1ccc(C(F)(F)F)cn1 | -0.0154 |
| C=CCn1c(COc2ccc(Cl)cc2)nnc1SCC(=O)N/N=C/c1cccc(O)c1 | -0.279 |
| COc1ccc(N2CCN(C(=O)c3cccc(N4C(=O)C5CC=CC(C)C5C4=O)c3)CC2)cc1 (centres undefined) | -0.43 |
| COc1ccc(-c2nn(-c3ccccc3)cc2C(=O)O)cc1OC | 0.191 |
| O=c1[nH]cnc2scc(-c3ccc(F)cc3)c12 | -0.0775 |
| CCN(CC)S(=O)(=O)c1ccc2c(c1)nc(CCC(=O)Nc1cccc(C(F)(F)F)c1)n2CC | -0.277 |
| NC(=O)c1ccc(NC(=O)COC(=O)CC(NC(=O)c2ccccc2Cl)c2ccccc2)cc1 (centres undefined) | 1.26 |
| CC(C)CC(NS(=O)(=O)c1ccc2c(c1)oc(=O)n2C)C(=O)NC1CCCc2ccccc21 (centres undefined) | 5.09 (active) |
| CC(C)CNC(=S)NC(=O)c1ccc(Cl)cc1Cl | 13.8 (active) |
| O=C(CCC(=O)Nc1ccccc1)NNC(=O)C(c1ccccc1)c1ccccc1 | 0.336 |
| CCc1ccc(-c2nn(-c3ccccc3)cc2C2SCC(=O)N2Cc2ccco2)cc1 (centres undefined) | -0.102 |
| O=C(CSc1nc(C2CC2)nc2ccccc12)N1CCc2ccccc2C1 | -0.769 |
| CC(=O)Oc1ccc(N(C(C)=O)S(=O)(=O)c2cccs2)cc1 | -0.202 |
| NC(=O)COC(=O)c1cc(S(=O)(=O)N2CCOCC2)ccc1N1CCCCC1 | -0.0501 |
| CCCCn1c(SCC(=O)N2CCC(C)CC2)nc2ccsc2c1=O | -1.86 |
| Cc1ccc(OCC(=O)N/N=C/c2cn(Cc3ccccc3)c3ccccc23)cc1 | -0.188 |
| O=C1c2ccccc2NC(c2ccc(-c3ccc(Br)cc3)o2)N1O (centres undefined) | 3.36 (active) |
| COC(=O)c1sc(NC(=S)NC(=O)c2ccccc2Cl)nc1C | 5.46 (active) |
| N#C/C(=C\c1ccc(OC(=O)c2ccccn2)cc1)C(N)=O | -0.197 |
| C/C(=N\NC(=S)NCCc1ccccc1)c1cccs1 | 3.65 (active) |
| CCn1c(SCC(=O)OC)nc2sc3c(c2c1=O)CCC3 | -0.399 |

| SMILES | z-score |
| --- | --- |
| CCC(CC)C(=O)Nc1cc(OC)c(OC)cc1C(=O)O | -0.741 |
| O=C(NCCC1=CCCCC1)C(=O)NCc1ccccc1 | -0.143 |
| CCOc1ncccc1C(=O)OCC(=O)N1CC(=O)Nc2ccccc21 | 2.36 |
| CC(=O)c1cn(CC(=O)NCc2cccnc2)c2ccccc12 | 0.276 |
| COc1ccc(OC)c(CCNC(=O)CN2C(=O)CC(C)(C)S(=O)(=O)c3ccccc32)c1 | 0.0628 |
| COc1ccc2nc(N3C(=O)/C(=C/c4ccccc4)NC3=S)sc2c1 | 11.9 (active) |
| FC(F)Oc1ccccc1NC(=S)NCc1ccco1 | 0.0626 |
| CCNC(=O)C1CCCN1S(=O)(=O)c1ccc(OC)cc1 (centres undefined) | 0.787 |
| O=C(NNc1cccc(Cl)n1)c1cccnc1Cl | -0.00142 |
| Cc1cccc(NC(=O)c2cc(Cl)sc2Cl)c1C | 0.0762 |
| Cc1ccc(S(=O)(=O)N2CCN(S(=O)(=O)c3ccc(C)cc3)C2)cc1 | -0.481 |
| Cc1cccc(NC(=S)NC(=O)c2cc(-c3ccccc3)nc3ccccc23)c1 | 5.14 (active) |
| Cc1ccc(C)c(NC(=S)N2CCC(c3nc4ccccc4s3)CC2)c1 | 0.656 |
| CCOc1ccccc1N1CCN(Cc2cccc(OC)c2O)CC1 | -0.0607 |
| O=C(Nc1cccc(Cl)c1)N(Cc1nc2ccccc2c(=O)[nH]1)C1CCCC1 | -0.529 |
| O=C(NC1CCCC1)c1cccc(NC(=O)c2ccco2)c1 | 0.253 |
| CCSc1nnc(NC(=O)CC)s1 | 5.27 (active) |
| COc1ccc(CCN2C(=O)CCC2(C)C(=O)NCc2cccnc2)cc1OC (centres undefined) | -0.282 |
| CCCn1c(SCC(=O)N2N=C3/C(=C/c4ccc(OC)cc4)CCCC3C2c2ccc(OC)cc2)n[nH]c1=O (centres undefined) | -0.0176 |
| Cc1cc(C)cc(NC(=O)CSc2nc3ccncc3[nH]2)c1 | 2.24 |
| CCOc1ccc(-c2cc(C)n3nc(C(N)=O)cc3n2)cc1 | 5.02 (active) |
| COc1ccc2c(C)cc(=O)[nH]c2c1 | -0.159 |
